According to PubChem BioAssay AID813 (Sanford-Burnham Center for Chemical Genomics, 2007):
The campaign covered roughly 64,000 compounds. Fewer than 10 were called active.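 Rule for the calls: active = activation factor of at least 2 at 20 µM, relative to controls; inactive = the rest.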 Only a sample is shown.

Each molecule was assayed against Alkaline phosphatase, tissue-nonspecific isozyme (Homo sapiens) (UniProt P05186) (assay: stimulation of alkaline phosphatase TNAP activity – biochemical, luminescent, intermediate phosphate acceptor level, primary screen (AID 813)). Conditions: purified TNAP, CDP-star luminescence, 100 mM DEA, 30 min; at 20 µM; active compounds read high; scale: 0 levamisole-inhibited, 1 vehicle-only enzyme.
Chain of Alkaline phosphatase, tissue-nonspecific isozyme (Homo sapiens) (P05186 whole entry, looked up): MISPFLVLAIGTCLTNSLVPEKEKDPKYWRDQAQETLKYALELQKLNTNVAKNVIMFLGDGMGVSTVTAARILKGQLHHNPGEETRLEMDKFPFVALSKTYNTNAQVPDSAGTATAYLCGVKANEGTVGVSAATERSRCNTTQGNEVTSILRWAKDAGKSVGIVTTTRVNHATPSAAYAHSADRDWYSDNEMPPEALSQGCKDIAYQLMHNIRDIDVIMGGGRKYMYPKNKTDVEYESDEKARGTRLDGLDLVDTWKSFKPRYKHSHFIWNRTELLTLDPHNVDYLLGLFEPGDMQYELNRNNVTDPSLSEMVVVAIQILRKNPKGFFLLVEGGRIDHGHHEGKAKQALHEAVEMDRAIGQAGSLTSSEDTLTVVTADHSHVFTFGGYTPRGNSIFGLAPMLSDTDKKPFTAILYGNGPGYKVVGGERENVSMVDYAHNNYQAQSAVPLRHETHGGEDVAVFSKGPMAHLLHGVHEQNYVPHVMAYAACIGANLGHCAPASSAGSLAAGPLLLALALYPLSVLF

Activation factor, inactive:
CCn1nnc(NC(=O)c2cc(Cl)c(OC)c(Cl)c2)n1 0.9
Cc1ncn(C23CC4CC(CC(O)(C4)C2)C3)n1 1
COc1cccc(N2CC(C(=O)Nc3c(C)cccc3C)CC2=O)c1 (stereo not given) 1
CCN(CC)c1ccc2cc(C(=O)O)c(=O)oc2c1 1
CC(Nc1nc(N2CCCC2)nc2ccccc12)c1ccccc1 (stereo not given) 1
Cc1cccc(NC(=O)c2ccc3ccccc3n2)n1 0.9
COc1ccc2occ(C(=O)c3ccc(N=C(C)N(C)C)cc3)c2c1 0.9
N=c1c2c3c(sc2ncn1CCCN1CCOCC1)CCCCC3 0.9
Cc1c(-c2nn(C)c(=O)c3ccccc23)oc2ccc(F)cc2c1=O 1
CSc1cccc(NC(=O)C2CCCN2S(=O)(=O)c2ccc3c(c2)CCC(=O)N3)c1 (stereo not given) 0.9
CCCN1Cc2cccc(C(=O)NCc3ccccc3)c2C1=O 0.9
CC1(C)CC(=O)C2=C(C1)NCN(CCCN1CCOCC1)C2 0.9
O=C(OC(C(=O)NC1CCCC1)c1ccc(F)cc1)c1ccno1 (stereo not given) 0.9
Cc1cc(Cl)c(S(=O)(=O)Nc2ccc3c(c2)OCCO3)cc1OCC(N)=O 0.9
CCc1c(C)c2c(C)[nH]nc2oc1=O 0.8
CCn1cc(C(=O)NC2CCCCCC2)c(=O)c2cc(S(=O)(=O)N3CCCCC3)ccc21 0.9
CC(C)c1ccc(NC(=O)NC2CCCCC2)cc1 0.9
O=C(Cn1[nH]c(=O)c2ccccc2c1=O)Nc1cccc(-c2nnc3n2CCCCC3)c1 0.9
CCCS(=O)(=O)C(=C1Nc2ccccc2N1)S(=O)(=O)CCC 0.9
CC1CCN(c2nc3c(c(=O)[nH]c(=O)n3C)n2CCCc2ccccc2)CC1 1
Clc1ccc(C2CC(c3cccs3)n3ncnc3N2)cc1Cl (stereo not given) 1
CCSc1ncnc2c(C#N)c3n(c12)CCCCC3 0.9
C=CCn1c(C2CC(=O)N(c3ccc(C)cc3)C2)nc2ccccc21 (stereo not given) 0.9
Cc1cc(C)nc(N2C(=O)CC(Cc3ccccc3)C2=O)n1 (stereo not given) 0.9
NC(=O)C1CCN(C2OC(=O)c3ccccc32)CC1 (stereo not given) 0.9
CCOC(=O)N1CCN(C(=O)c2ccc3nc4cc(Cl)ccc4c(=O)n3c2)CC1 0.9
O=C(CCCOc1ccccc1)Nc1cccc(C(=O)O)c1 1
Cc1ccc(N2C(=O)c3oc4ccccc4c(=O)c3C2c2cccnc2)nc1 (stereo not given) 0.9
Cc1oc(CC(C)C)c(CN2CCCC2)c1C(=O)O 0.9
CCOC(=O)Cn1c(N)c(C(=O)OC)sc1=S 0.9
COC(=O)COc1ccc2oc(=O)cc(C)c2c1 1
CN1CCN(CC(O)COCc2ccc3c(c2)OCO3)CC1 (stereo not given) 1
CC(=O)N(CC1CCCO1)C1(C(=O)NC2CCCC2)CCCCC1 (stereo not given) 1
O=C(O)c1cc(S(=O)(=O)N2CCCCCC2)c(Cl)cc1Cl 1
Cc1ccc(C)c(N2CCN(C(=O)CCCCn3c(=O)[nH]c4ccccc4c3=O)CC2)c1 0.8
